Screening results deposited in PubChem BioAssay by National Center for Advancing Translational Sciences (NCATS).
SW480 rereplic – induces DNA re-replication in SW480 colon adenocarcinoma cells; SW480 DNA re-replication, Hoechst DNA content imaging, 48 h; Potency, µM (top dose mostly 46.1 µM), for the others: at the top dose re-replication activation, usual class: activators; 340,000 compounds, 1.8% hits; AID 624297; also: % of control where 0% means no effect; nearly all actives have a fitted effect of over 55% in size
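Image-based DNA-content assay: after two days of treatment, nuclei were labelled with the DNA dye Hoechst and imaged, and hits were compounds raising the count of nuclei showing high fluorescence intensity.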
KB-3-1 tox – KB-3-1 parental cell cytotoxicity. KB-3-1 viability, CellTiter-Glo ATP luminescence, 72 h. 400,000 compounds, 1.4% hits. Potency, µM (top dose mostly 46.1 µM), most hits filed as cytotoxic; also: % is scaled to controls: 0 for no effect and ±100 for the full control effect; nearly all actives have a fitted effect of over 60% in size
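72 h, 37 °C compound treatment of KB-3-1 parental cells; CellTiter-Glo added, 10 min, luminescence read. Data corrected against DMSO-only plates and normalized before curve fitting.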
MCF10A rereplic – induces DNA re-replication in MCF 10a normal breast cells; MCF 10A DNA re-replication, Hoechst nuclear intensity, 48 h; Potency, µM (series often up to 46.1 µM), inactives show at the highest dose activity, positive = re-replication, most hits filed as activators; 350,000 compounds, 2.9% hits; AID 624296; also: % of control where 0% means no effect; nearly all actives have a fitted effect of over 50% in size
KB-V1 cytotox – kills drug-selected multidrug resistant KB-V1 cells | KB-V1 MDR cells viability, CellTiter-Glo, 72 h | 400,000 compounds, 3.4% hits | AID 1347076 | Potency, µM (doses to about 46.1 µM), actives largely listed as cytotoxic; also: % is scaled to controls: 0 for no effect and ±100 for the full control effect; nearly all actives have a fitted effect of over 60% in size
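KB-V1 cells (P-gp-expressing MDR subline of KB-3-1) in phenol-red-free DMEM with 10% FBS were exposed to library compounds over a concentration series for 72 h at 37 degrees C. Viability read by CellTiter-Glo luminescence; concentration-effect curves fitted after normalization.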
ELG1 repair inh – ELG1-dependent DNA repair inhibition | Potency, µM (doses to about 46.1 µM), for the others: at the top dose activity change, negative = inhibition, hits mostly inhibitors | 330,000 compounds, 2.3% hits | HEK293T ELG1-luciferase reporter, luminescence, 16 h; DNA damage induced by 5-fluorouridine; also: % is scaled to controls: 0 for no effect and ±100 for the full control effect; nearly all actives have a fitted effect of over 55% in size
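Luminescence from the luciferase reporter, measured 30 min after ONE-Glo reagent at room temperature, was the read-out. Beforehand, 2,000 cells per well were exposed for 16 hr at 37 °C to 5-fluorouridine together with compound or vehicle.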
An asterisk follows results filed as active; i = inactive; u = inconclusive; x = not tested or not shown; ! = not confirmed by another sample; [ ] = another dose, or the depositor's remark. Only some compounds are listed: those with a hit (about 8.2% of all), similar ones and a draw of the others. Calls follow the shape of the dose curve; as a rule, active = well fitted curve in the direction sought with a large enough effect; inconclusive = small, poorly fitted or top-dose-only effect, or another doubt; inactive = no such curve, though single readings can be large; an effect the other way counts as inactive or inconclusive. Potency is read from the fitted curve at half-maximal effect.

SMILES	SW480 rereplic	KB-3-1 tox	MCF10A rereplic	KB-V1 cytotox	ELG1 repair inh
Cc1ccc(C2CC(C(F)(F)F)n3nc(C(=O)NCc4ccco4)cc3N2)cc1 (stereo unspecified)	-4%	i	0%	i	-4%
Cc1onc(-c2ccccc2)c1C(=O)OCC(=O)N1CCN(c2ccccc2)CC1	6%	u	-23%	i	u
CCCCCOC(=O)C1=C(C)Nc2nnnn2C1c1ccccc1Cl (stereo unspecified)	-3%	i	u	21µM*	u
COc1cccc(NC(=O)c2cc(-c3ccc(C)o3)nc3ccccc23)c1	u	i	14%	i	-7%
C(=C\c1ccnc2ccccc12)/c1ccc(N(Cc2ccccc2)Cc2ccccc2)cc1	x	i	x	i	x
COc1ccc2cc(C(=O)C3CCCN(C(=O)c4ccnn4C)C3)ccc2c1 (stereo unspecified)	u	i	u	16µM*	11%
CCCc1c(-c2ccccc2)ncn1Cc1ccccc1OC	x	u	x	18µM*	x
O=C(O)c1ccc(-c2cccc(Cl)c2)o1	2%	i	6%	i	x
Cc1cn([C@H]2C[C@H](O)[C@@H](CNCc3ccc(CN(C)S(C)(=O)=O)o3)O2)c(=O)[nH]c1=O	x	i	x	i	x
CCN(CC)S(=O)(=O)c1cccc(NC(=O)c2cncc(Br)c2)c1	18%	i	-1%	i	u
CCCCCCCCN1C(=O)[C@H](CC(=O)NCCCOC)C[C@@]2(C(=O)OC)CC(C)(C)CC=C12	x	i	x	i	x
COc1cccc(-c2noc(C3CCCN(C(=O)CC(C)(C)C)C3)n2)c1 (stereo unspecified)	24%	i	0.46µM*	i	-11%
COc1ccc(/C=C/C(=O)c2ccc(OC)cc2OC)cc1	21µM*	u	24µM*	u	18%
Cc1c(CC(=O)N2CCN(C(=O)C3COc4ccccc4O3)CC2)c(=O)oc2cc(O)c(Cl)cc12 (stereo unspecified)	u	i	19%	u	u
c1ccc2sc(NCC3CCCO3)nc2c1 (stereo unspecified)	-1%	i	5%	u	u
O=[N+]([O-])c1ccc(C(O)C(CO)NC(=S)Nc2ccccc2)cc1 (stereo unspecified)	-2%	i	-1%	i	8.2µM*
S=c1[nH]nc(C2CCCCC2)n1/N=C/c1ccc(Cl)cc1	u	i	u	i	2%
COc1cccc(CNC(=O)CCn2c(=O)c3cccn3c3cccnc32)c1	u	i	0%	18µM*!	-4%
CCOc1ccc(NC(=O)c2sc3nc(N4CCOCC4)c4c(c3c2N)CC(C)(C)OC4)cc1	7%	7.3µM*	9%	i	u
CCCCCc1c(-c2cccc(Cl)c2)ncn1CCc1ccccc1OC	x	i	x	u	x
O=C(OCc1c(-c2ccccc2)ncc2ccccc12)c1ccc(F)cc1	-2%	i	-27%	i	u
O=C(N/N=C/c1cccc2nccnc12)c1ccccc1O	15µM*	u	u	i	4%
COc1cccc2sc(NC(=O)c3ccc(S(=O)(=O)N4CCC(C)CC4)cc3)nc12	x	i	x	i	x
Cc1cc(/C=C(\C#N)C(N)=O)c(C)n1-c1ccc(N2CCOCC2)c([N+](=O)[O-])c1	-1%	i	u	u	23µM*
Cc1ccc(-n2cc(CN3CCN(c4ccccn4)CC3)c(-c3ccc(F)cc3)n2)cc1	u	u	18µM*	u	-8%
SMILES	SW480 rereplic	KB-3-1 tox	MCF10A rereplic	KB-V1 cytotox	ELG1 repair inh
O=C(Nc1c(-c2ccc(Cl)cc2)[nH][nH]c1=O)c1ccccn1	x	i	x	i	x
CCOC(=O)c1ccc(N2C(=O)c3n[nH]c(C)c3C2c2ccc(OCC)cc2)cc1 (stereo unspecified)	x	23µM*	x	u	x
O=[N+]([O-])c1c(Nc2cccc(O)c2)cc(Cl)c2nonc12	u	18µM*	u	u	-29%
COc1ccc(C(=O)N/N=C/C(Br)=C/c2ccccc2)cc1	u	i	u	u	3%
COC(=O)c1c(C)oc2ccc(N(C(C)=O)S(=O)(=O)c3ccccc3)cc12	1%	23µM*	10%	2.3µM*	-22%
O=C(Nc1cccc2nsnc12)c1ccc(-c2cccc(Cl)c2)o1	3%[9.22 µM]	i	5.8µM*	i	u
O=C(CSc1ncc(C(F)(F)F)cc1Cl)N1CCN(S(=O)(=O)c2ccc3ccccc3c2)CC1	6%	i	18%	5.8µM*	u
Cc1ccc(-c2cc3nn(-c4ccccc4)c(N)c3c(=O)o2)cc1	u	21µM*	16%	16µM*	-7%
CCC(C)C(=O)Nc1ccc(S(=O)(=O)N2CCCC2)cc1 (stereo unspecified)	u	i	u	i	-12%
Cc1ccc2c(c1)c(=O)c1ccccc1n2CCCC(=O)Nc1c(F)cccc1F	x	i	x	i	x
COc1ccccc1C(=O)Nc1nc2ccc(S(C)(=O)=O)cc2s1	-3%	i	u	5.8µM*	6%
C[C@@H]1CN([C@@H](C)CO)C(=O)CCCn2nncc2CO[C@H]1CN(C)Cc1ccc(Cl)c(Cl)c1	x	i	x	i	x
CCOC(=O)c1c(N)sc(C(O)(C(F)(F)F)C(F)(F)F)c1-c1ccc(F)cc1	18µM*	i	-189%[0.0737 µM]	i	-9%
O=C(NC(=S)Nc1cccc(C(F)(F)F)c1)c1csnn1	6.5µM*	i	29%	i	-11%
CCn1cc(S(=O)(=O)c2ccc(OC)cc2)c(=O)c2cc(F)c(N3CCC(C)CC3)cc21	x	i	x	u	x
O=C(Nc1nc2c(Br)cc(Br)cc2c(=O)s1)C1CCC1	-4%	i	5.2µM*	i	16%
O=C(CCSc1ccccc1)N1CCN(c2ccccc2)CC1	0%	i	u	i	u
COC(=O)c1ccc(-n2c(/C=C/c3cc(OC)c(OC)c(OC)c3)nc3cc(Cl)ccc3c2=O)cc1	x	i	x	u	x
Cc1cccn2c(=O)c(C(=O)NCCc3ccccc3)cnc12	x	i	x	i	x
COc1ccc(C(=O)c2ccc(Cl)cc2)cc1	-5%	i	1%	i	u
Cc1cc(NC(=O)c2cc(-c3cccnc3)nc3c(C)c(C)ccc23)no1	u	u	18%	i	23µM*
CCOC(=O)c1cc(-c2ccc(C)cc2)n(CCC(=O)N2CCN(c3ccccn3)CC2)c1C	4%	u	u	1.2µM*	21µM*
COC(=O)c1sc(N/N=C/c2ccc(C(C)C)cc2)nc1C	u	i	15µM*	i	u
COc1ccc(C)cc1NC(=O)C(=O)NNC(=O)COc1ccc(Cl)cc1	-7%	i	21µM*	i	u
N=c1c(C(=O)NCC2CCCO2)cc2c(=O)n3ccccc3nc2n1Cc1ccco1 (stereo unspecified)	21µM*	i	u	i	4%
